In PubChem BioAssay AID430 (Sanford-Burnham Center for Chemical Genomics, 2006) one finds cytotoxicity data, which are given here for 93 compounds.

Screen size: about 63,000 compounds; about 1,100 (1.7%) were called active. This is one part of a sample in which actives are shown more often than they occur. Measured potencies and affinities stand elsewhere. Unmarked numbers belong to inactive results. No stated cut-off is given here; in the data, active means cytotoxicity above about 50%; inactive means the rest.

The assay can be described thus: HPDE-C7 pancreatic duct cell viability loss – fluorescence, HTS (AID 430).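 Further: cells exposed to compound for 48 hours before viability readout; 0% = vehicle and 100% = reference cytotoxic drug.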 Conditions: HPDE-C7 pancreatic duct cells viability, at 10 µM, stronger effect = higher value.
Turning to `CCC1CCCCN1C(=O)Cn1c(=O)n(CCC(=O)NCc2ccco2)c(=O)c2sccc21` (stereo not drawn), the cytotoxicity was -4.6%.
Regarding `COC(=O)c1ccc(CSc2nnc(NCc3ccccc3)s2)o1`, the cytotoxicity is -3.1%.
As for `CC(C)Cn1c(CN(Cc2ccccc2)Cc2ccccc2)nc2c1c(=O)n(C)c(=O)n2C`, the cytotoxicity is 51.7% (active).
In the case of `CC1CCN(S(=O)(=O)c2ccc3[nH]c(=O)c(=O)[nH]c3c2)CC1`, the cytotoxicity is -9%.
Consider `Cc1nc2ccc(S(=O)(=O)NCC(=O)N3CCC(C)CC3)cc2s1`, for which the cytotoxicity is -1%.
Under `CCOC(=O)c1[nH]c(C)c(C(=O)OCC)c1C` stands -6%; under `CC(C)CCNC(=O)CN(CCN1CCOCC1)C(=O)Cn1nnc(-c2ccc(F)cc2)n1`, 4.5%; under `c1coc(-c2nc3ccccc3nc2-c2ccco2)c1`, -5.7%.
Regarding `N#Cc1nc(-c2ccc(OCc3ccccc3)cc2)oc1N1CCOCC1`, the cytotoxicity is 14.5%.
In the case of `COc1cc(OC)c(C(=O)COc2ncnc3ccccc23)c(OC)c1` it was -5.8%; in that of `COc1cccc(C(=O)Nc2ccc(-c3nc4ccccc4o3)c(O)c2)c1`, 15.3%; in that of `O=S(=O)(N1CCCCC1)N1CCN(S(=O)(=O)N2CCCCC2)CC1`, 0.2%.
Take `c1csc(-c2csc(-c3cccs3)n2)c1`: the cytotoxicity was -4.7%.
In the case of `CCCc1nc(SCC(=O)N2CCN(c3ccccc3)CC2)c2c(=O)n(C)c(=O)n(C)c2n1` it was 0%.
On to `CC1CCN(S(=O)(=O)c2ccc3c(c2)c(=O)c(C(=O)NC2CCCC2)cn3C)CC1`, for which the cytotoxicity was 77% (active).
Regarding `COc1ccccc1OCC(O)Cn1c(Br)nc2c1c(=O)[nH]c(=O)n2C` (stereo not drawn), the cytotoxicity was 2.9%.
Take `CC(C)c1nc2oc3c(NCC4CCCO4)ncnc3c2c2c1COC(C)(C)C2` (stereo not drawn): the cytotoxicity is -14.6%.
For `CCN(CC)S(=O)(=O)c1ccc(F)cc1`, the cytotoxicity was -8.3%.
Consider `O=C(c1c(Cl)nc2sccn12)N1CCN(c2cccc(Cl)c2)CC1`, for which the cytotoxicity was 75% (active).
Regarding `COc1cccc(C2=CC(c3ccccc3)n3nnnc3N2)c1` (stereo not drawn), the cytotoxicity is 53.7% (active).
As for `N#Cc1c(NC(=O)CN2CCOCC2)oc(-c2ccccc2)c1-c1ccccc1`, the cytotoxicity was -0.2%.
For the compound `COc1ccc(-c2nc(N)nc(C)c2Oc2ccccc2Br)c(O)c1`, the cytotoxicity was 87.7% (active).
Under `CN(CC(O)COc1ccc(OCC(O)CN(C)C2CCCCC2)cc1)C1CCCCC1` (stereo not drawn) stands 7.7%.
For `Cc1ccc2[nH]c(=O)c(CN(CCN3CCOCC3)C(=O)Nc3ccc(F)cc3)cc2c1`, the cytotoxicity was 1.9%.
As to `COc1ccc(Oc2c(-c3ccc(O)cc3O)n[nH]c2C)cc1`, the cytotoxicity is 26.3%.
Regarding `O=C(O)C1CCN(C(=O)c2ccccc2C(=O)N2CCC(C(=O)O)CC2)CC1`, the cytotoxicity is -9.9%.
On to `CCNC(=O)CSc1nc2ccccc2c(=O)n1OC`, for which the cytotoxicity was -1%.
On to `CSC1=NCCN1C(=O)c1cccs1`, for which the cytotoxicity is 2%.
As to `COc1ccc(-c2oc3ncnc(NCCCN4CCOCC4)c3c2-c2ccc(OC)cc2)cc1`, the cytotoxicity is 67.3% (active).
`O=C(NC1CCCCC1)C1CC(=O)N(c2ccc(Cl)cc2)C1` (stereo not drawn): the cytotoxicity is -9.5%.
For `Cc1ccccc1S(=O)(=O)Cc1ccc(C(=O)N2CCN(c3cccc(C)c3C)CC2)o1`, the cytotoxicity is 87.9% (active).
On to `O=C(Nc1ccc(Nc2ccccc2)cc1)c1ccc(Br)o1`, for which the cytotoxicity is 76.8% (active).
On to `COc1ccc(N2CCN(c3ncnc4c3cnn4-c3ccc(C)cc3C)CC2)cc1`, for which the cytotoxicity is 0.4%.
As for `Cc1nnc2n1N=CC=C(C(C)(C)C)S2`, the cytotoxicity was -5.2%.
Regarding `Cn1cc(C(=O)NCCN2CCN(c3cccc(Cl)c3)CC2)c2c3ccccc3n(C)c2c1=O`, the cytotoxicity was -12.1%.
As for `CCCCCCOC(=O)C(C#N)c1nc2ccccc2nc1N1CCN(C)CC1` (stereo not drawn), the cytotoxicity is 64.2% (active).
Regarding `CC1(C)C2CC=C(/C=N/n3cnnc3)C1C2` (stereo not drawn), the cytotoxicity is -4.1%.
On to `O=C(CSc1nc(O)cc(=O)[nH]1)N1CCCc2ccccc21`, for which the cytotoxicity was 2.5%.
In the case of `CC(C)NC(=O)Cn1c(SCC(=O)N2CCc3ccccc3C2)nc2ccccc21` it was 129% (active); in that of `COc1ccccc1-c1cc(C(F)(F)F)nc(S(=O)(=O)CCCC(=O)N2CCCCC2C)n1` (stereo not drawn), 88.8% (active).
For `Cc1ccc2cccc(OC(=O)c3ccc4c(c3)OCCO4)c2n1`, the cytotoxicity was 53% (active).
Regarding `COc1cccc(C2C3=C(N=C4SCC(=O)N42)c2ccccc2CC3)c1OC` (stereo not drawn), the cytotoxicity was -2.4%.
In the case of `O=C(Nc1nnc(-c2ccccc2Cl)o1)c1cccnc1` it was 39.4%; in that of `COc1ccc(-n2c3c(cc(C(=O)Nc4ccc5c(c4)C(=O)NC5=O)c2=O)C(=O)CCC3)cc1`, 58.8% (active).
Regarding `CCC(CC)C(=O)Nc1cccc(C(=O)NCc2ccco2)c1`, the cytotoxicity is -24.1%.
Consider `Cc1ccc(C(=O)Nc2cccc(C(=O)NCc3ccco3)c2)cc1`, for which the cytotoxicity was 62.7% (active).
Under `O=C(CN1C(=O)CSC1=O)NCc1ccccc1` stands 8.1%.
Consider `Cc1ccccc1OCC(=O)Nc1ccc(N2CCN(S(C)(=O)=O)CC2)cc1`, for which the cytotoxicity is -2%.
`O=C1CC(c2ccc3c(c2)OCO3)c2cc3c(cc2N1)OCO3` (stereo not drawn): the cytotoxicity was -5.6%.
On to `Cc1cccn2c(=O)c3cc(C(=O)N4CCN(C(=O)c5ccco5)CC4)n(C)c3nc12`, for which the cytotoxicity was 3.5%.
In the case of `COC(=O)c1ccc(/C(O)=C(\C#N)c2nc3ccccc3s2)cc1` it was 58.4% (active); in that of `CCCCNC(=O)c1ccccc1C(=O)NCCCC`, -5.7%.
For `Cn1c2c(c(=O)n(C)c1=O)C(NC(=O)c1ccco1)(C(F)(F)F)C(=O)N2` (stereo not drawn), the cytotoxicity is -22.3%.
For `c1csc(-c2nn[nH]n2)c1`, the cytotoxicity is -3.1%.
In the case of `N#CCCCSc1nnc(-c2ccc(Cl)cc2)n1-c1ccccc1` it was -20.2%; in that of `Cn1nc(-c2ccc(Cl)cc2)c2cc(C(=O)N3CCN(c4ccccn4)CC3)sc21`, -0.6%; in that of `CCOC(=O)c1oc2ccc(S(=O)(=O)N3CCOCC3)cc2c1C`, 3.6%.
Under `CCCCNc1nc2ccccc2n1CC(=O)N1CCc2ccccc2C1` stands -0.3%.
`COc1ccc(OC)c(NS(=O)(=O)c2ccc3c(c2)CCC(=O)N3)c1`: the cytotoxicity is 3.3%.
Under `COc1ccc(N2CCN(Cc3nc(N)nc(Nc4ccc(C)c(Cl)c4)n3)CC2)cc1` stands 7.9%.
Regarding `COC(=O)Cc1ccc(NC(=O)c2ccc(Br)o2)cc1`, the cytotoxicity was -2.2%.
Turning to `CCCOc1ccc2ccccc2c1/C=N/n1c(C)nnc1-n1nc(C)cc1C`, the cytotoxicity is 41.9%.
For `COc1ccccc1NC(=O)C1=C(C)Nc2ncnn2C1c1cccs1` (stereo not drawn), the cytotoxicity is 3.3%.
For `COc1ccc(C(NC(C)=O)c2ccc3cccnc3c2O)c(OC)c1` (stereo not drawn), the cytotoxicity was 11.7%.
On to `COC(=O)CN1CCN(C(=O)c2ccc(F)cc2)c2ccccc2C1`, for which the cytotoxicity is -14.6%.
Regarding `CC1CN(S(=O)(=O)c2ccc(C(=O)Nc3nnc(-c4ccc5c(c4)CCCC5)o3)cc2)CC(C)O1` (stereo not drawn), the cytotoxicity is 41.7%.
For `COC(=O)c1sc(NC(=O)CSc2nnc(C(C)C)n2C)nc1C`, the cytotoxicity is -8.2%.
With `Cc1cc(-c2ccccc2C(=O)O)on1`, the cytotoxicity was -13.2%.
Consider `Cc1cc(O)c(-c2cc(C(=O)Nc3ccc(S(=O)(=O)N4CCOCC4)cc3)[nH]n2)cc1C`, for which the cytotoxicity is 1%.
In the case of `CC1CC(C)CN(S(=O)(=O)c2ccc(C(=O)Nc3nnc(-c4cccs4)o3)cc2)C1` (stereo not drawn), the cytotoxicity was 69.8% (active).
In the case of `Cc1ccccc1-n1c(SCc2cc(=O)n3ccccc3n2)nc2[nH]ncc2c1=O` it was -8%; in that of `O=C(NCC(=O)N(c1ccc2c(c1)OCO2)C(C(=O)NC1CCCC1)c1ccncc1)c1ccco1` (stereo not drawn), -5.8%.
For the compound `CCOC(=O)C1=C(C)NC(=O)NC1/C(C)=C/c1ccccc1` (stereo not drawn), the cytotoxicity is -16%.
For the compound `Cc1c(NC(=O)Nc2ccc(Cl)c(Cl)c2)c(=O)n(-c2ccccc2)n1C`, the cytotoxicity is 65.8% (active).
For `COc1cc2c(C#N)c(N3CCOCC3)nc(N)c2c(N)n1`, the cytotoxicity is 37.5%.
For the compound `CN1C(=O)C(O)(CC(=O)c2cccc(-n3cccc3)c2)c2ccccc21` (stereo not drawn), the cytotoxicity is -0.5%.
On to `CCSc1nc(C)c(CC)c(C)c1C(N)=O`, for which the cytotoxicity was 1.9%.
Consider `CCOC(=O)N1CCN(S(=O)(=O)c2ccc(F)cc2)CC1`, for which the cytotoxicity was -1.6%.
`C=CCn1c(N)c(C(=O)OCCC)c2nc3ccccc3nc21`: the cytotoxicity is 5.2%.
Under `Cc1ccc(-n2ncc(C(=O)N3CCc4ccccc4C3)c2NC(=O)c2ccco2)cc1C` stands 71.2% (active).
On to `COc1cccc(C=Nc2cc(C)on2)c1O`, for which the cytotoxicity was -3.2%.
With `CCCC(c1nnnn1C1CCCCC1)N1CCN(c2ncccn2)CC1` (stereo not drawn), the cytotoxicity was -4%.
For the compound `Cc1cc2cc(CNC(=O)c3ccc(Br)o3)ccc2n1C`, the cytotoxicity is -1.5%.
As for `COC(=O)c1cc(Cc2ccc(N)c(C(=O)OC)c2)ccc1N`, the cytotoxicity is 1.9%.
With `O=C(NCc1ccc2c(c1)OCO2)c1nnc(Cc2ccc(Cl)cc2)o1`, the cytotoxicity is -0.3%.
Take `Cc1cc(C)n2nc(SCC#N)nc2n1`: the cytotoxicity is 1.5%.
Under `COc1ccc(S(=O)(=O)N2CC(C)N(S(=O)(=O)c3ccc(OC)cc3)CC2C)cc1` (stereo not drawn) stands -4.1%.
In the case of `CC(C)(C#CCN1CCCC1)OCCC#N`, the cytotoxicity was -16.7%.
For the compound `O=S(=O)(Nc1cccc(-c2cn3ccsc3n2)c1)c1ccc(F)cc1`, the cytotoxicity is 33.8%.
In the case of `CCCc1nn(C)c2c1C(c1cccnc1)C(C#N)=C(N)O2` (stereo not drawn) it was 3.9%; in that of `COc1ccc(Cn2nnnc2CN2CCOCC2)cc1`, -5.5%.
Under `CCN1C(=O)CC(N2CCC(C(=O)OC)CC2)C1=O` (stereo not drawn) stands -6.2%; under `CC(C)c1nc(SCc2ccccn2)c2c(=O)n(C)c(=O)n(C)c2n1`, -2%.
